Experimental data published in the supplement of paper PMC4962491.
± gives the standard deviation of the averaged measurements.

Tested on: FaDu
Assay: mitochondrial oxygen consumption rate normalised to cell number, Z score vs plate DMSO wells; higher = higher oxygen consumption (negative = OCR reduction)
Conditions: treatment time 24 h, assay medium: 5 mM glucose, 5 mM pyruvate, 4 mM glutamine
Procedure: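 Secondary screen: FaDu cells were incubated 24 h with the top 130 primary hits at 0.08, 0.4, 2 or 10 uM. Mitochondrial-specific OCR (basal minus antimycin A) was measured on a Seahorse XF96 in medium with 5 mM glucose, 5 mM pyruvate and 4 mM glutamine and normalised to Hoechst cell number. OCR score = (OCR - mean of plate DMSO wells) / SD of plate DMSO wells. Three repeats.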
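Further: compound exposure in DMEM (4 mM L-glutamine, 5 mM glucose), antimycin A injected at 2 µM after the basal reading and its residual OCR subtracted from basal.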

Structure (SMILES) | mitochondrial oxygen consumption rate normalised (0.08 µM) | mitochondrial oxygen consumption rate normalised (0.4 µM) | mitochondrial oxygen consumption rate normalised (2 µM) | mitochondrial oxygen consumption rate normalised (10 µM)
Cc1ccc2c(Br)cc(Br)c(OC(=O)c3ccccc3)c2n1 | 1.43 ± 0.79 | 0.324 ± 0.71 | -3.89 ± 1.2 | -4.73 ± 1.5
O=C(O)c1cc(/N=N/c2ccc(O)c(C(=O)O)c2)ccc1O | 0.0704 ± 1.6 | 0.359 ± 0.82 | -0.373 ± 1.2 | -0.951 ± 2.1
Cc1cc(N)c2ccccc2[n+]1CCCCCCCCCC[n+]1c(C)cc(N)c2ccccc21 | 0.324 ± 0.65 | 0.622 ± 0.8 | -4.67 ± 2.1 | -7.52 ± 1.4
CC(=O)O[C@H]1C[C@@]2(C)[C@@H](C[C@@H](O)[C@H]3[C@@]4(C)CC[C@@H](O)[C@@H](C)[C@@H]4CC[C@@]32C)/C1=C(\CCC=C(C)C)C(=O)O | 0.246 ± 2.1 | -0.851 ± 1.9 | 0.0549 ± 0.78 | -0.138 ± 1.1
COc1c2occc2cc2ccc(=O)oc12 | -0.411 ± 1.2 | 0.146 ± 0.75 | -0.807 ± 2.3 | -1.8 ± 2.2
CC[C@@]1(O)C(=O)OCc2c1cc1n(c2=O)Cc2cc3c(CN(C)C)c(O)ccc3nc2-1 [Topotecan] | -0.916 ± 1.4 | 0.308 ± 0.26 |  | 0.664 ± 1.4
CN(C)c1ccc2nc3ccc(=[N+](C)C)cc-3sc2c1 | 0.933 ± 1.1 | 1.47 ± 0.68 | -2.4 ± 1.5 | -2.94 ± 3.9
O=C(O[C@H]1CN2CCC1CC2)N1CCc2ccccc2[C@@H]1c1ccccc1 | 1.08 ± 2.1 | 0.729 ± 0.44 | 0.566 ± 1.2 | -0.974 ± 1.9
CN(C)c1ccc(C(=C2C=CC(=[N+](C)C)C=C2)c2ccc(N(C)C)cc2)cc1 | -0.504 ± 1.3 | -6.33 ± 1.1 | -13.3 ± 0.17 | 
CN(C)C(=O)C(CCN1CCC(O)(c2ccc(Cl)cc2)CC1)(c1ccccc1)c1ccccc1 | 0.831 ± 1.1 | 0.616 ± 1.4 | 0.593 ± 1.7 | -0.932 ± 1.7
